# Vif-A3G inh: qHTS for Inhibitors of Vif-A3G Interactions: qHTS; HeLa A3G-eYFP + Vif (tagged APOBEC3G with the HIV-1 protein that degrades it), YFP fluorescence, overnight; Potency, µM (highest dose often 46.1 µM), most hits filed as inhibitors; 410,000 compounds, 0.076% hits; also: nearly all actives have a fitted effect of over 60% in size
#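 Read-out is eYFP fluorescence (Ex 488/Em 500-530) from Vif-expressing HeLa A3G-eYFP cells; more signal means A3G escaped Vif-mediated degradation. Cells plated overnight, compound pinned in, incubated overnight at 37 deg C.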
# PLK1 PBD block: qHTS for Inhibitors of PLK1-PDB (polo-like kinase 1 - polo-box domain): Primary Screen | Potency, µM, hits mostly inhibitors | Plk1 PBD binding of FITC phosphopeptide, fluorescence polarization | 360,000 compounds, 2.8% hits | AID 720504, 2013; also: series mostly up to about 57 µM; nearly all actives have a fitted effect of over 65% in size
# Target sequence (P53350 whole entry, looked up, the tested form may be a part): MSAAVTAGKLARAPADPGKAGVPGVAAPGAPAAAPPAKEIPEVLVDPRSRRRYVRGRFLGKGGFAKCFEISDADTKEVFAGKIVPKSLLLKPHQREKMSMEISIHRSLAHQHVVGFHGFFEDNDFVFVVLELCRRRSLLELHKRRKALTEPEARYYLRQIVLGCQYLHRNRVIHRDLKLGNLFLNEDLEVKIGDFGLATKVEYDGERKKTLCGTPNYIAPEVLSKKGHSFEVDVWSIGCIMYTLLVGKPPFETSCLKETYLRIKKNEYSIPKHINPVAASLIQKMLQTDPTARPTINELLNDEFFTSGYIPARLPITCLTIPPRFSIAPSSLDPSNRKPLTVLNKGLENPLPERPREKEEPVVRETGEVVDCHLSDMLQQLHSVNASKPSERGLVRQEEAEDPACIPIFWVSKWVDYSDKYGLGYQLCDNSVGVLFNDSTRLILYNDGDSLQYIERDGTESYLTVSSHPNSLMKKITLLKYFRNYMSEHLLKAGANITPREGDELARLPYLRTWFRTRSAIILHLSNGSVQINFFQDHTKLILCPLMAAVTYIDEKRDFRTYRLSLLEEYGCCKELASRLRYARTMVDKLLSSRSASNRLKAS
# VDR inhibitor: Inhibitors of the vitamin D receptor (VDR): qHTS; Vitamin D3 receptor (Homo sapiens), P11473; VDR-SRC2-3 peptide fluorescence polarization, 2 h; Potency, µM, hits mostly inhibitors; 400,000 compounds, 0.93% hits; AID 504847, 2011
#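 The screen uses fluorescence polarization to detect compounds that interfere with recruitment of the SRC2-3 coactivator peptide to VDR; plates are read after 2 h at room temperature.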
# TSHR antag: Antagonists of the Thyroid Stimulating Hormone Receptor: HTS campaign | TSHR-expressing cells, TSH-stimulated cAMP HTRF, 2 h; stronger effect = lower value | activity change, negative = inhibition, % at 11.5 µM | 330,000 compounds, 0.2% hits | AID 504810, 2011;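 active = activity change below a set negative limit, meaning inhibition stronger than a set level, cut at about -70% in these data; inconclusive = activity change between two set negative limits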
#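 Competitive HTRF cAMP read-out (cryptate anti-cAMP antibody, cAMP-d2; 30 min, room temperature) in freshly harvested TSHR cells. Compounds added before TSH at EC80 (4nM final), followed by 2 hours' incubation at 37 deg C.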
# Vif-APOBEC3F blk: qHTS for Inhibitors of Vif-A3F Interactions: qHTS. Potency, µM (series often up to 46.1 µM). 390,000 compounds, 0.2% hits. HeLa A3F-eYFP + Vif (tagged APOBEC3F with the HIV-1 protein that degrades it), YFP fluorescence increase. AID 602313, 2012; also: nearly all actives have a fitted effect of over 65% in size
#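 Fluorescence increase (Ex 488/Em 500-530) after overnight compound treatment at 37 deg C flags inhibition of Vif-driven A3F-eYFP loss in stable HeLa A3F-eYFP/Vif cells seeded overnight beforehand.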
# Numbers stand for hits; 0 = inactive; ? = inconclusive; - = not tested or not shown. Only some compounds are listed: those with a hit (about 3.1% of all), similar ones and a draw of the others. Unless noted, calls follow the shape of the dose curve; as a rule, active = well fitted curve in the direction sought with a large enough effect; inconclusive = small, poorly fitted or top-dose-only effect, or another doubt; inactive = no such curve, though single readings can be large; an effect the other way counts as inactive or inconclusive.
SMILES,Vif-A3G inh,PLK1 PBD block,VDR inhibitor,TSHR antag,Vif-APOBEC3F blk
COc1ccc(CCNC2=C(Cl)C(=O)N(CCc3ccccc3)C2=O)cc1OC,0,0,0,?,-
COc1cc(CCc2ccccc2)c(C(=O)O)c(O)c1C/C=C(/C)CCC=C(C)C,0,24µM,0,?,0
COC(=O)[C@@H]1N2C(=O)[C@@H](NC(=O)C(C)Oc3ccccc3)[C@H]2SC1(C)C (some centres not stated),0,-,-,-,-
O=C(c1cc2ccccc2o1)c1cccs1,0,24µM,0,0,0
Cc1cc(Cn2cnc3c(cnn3C(C)(C)C)c2=O)ccc1F,0,-,-,-,-
CCC(C)Sc1ccc(-c2nc3cc(C)ccn3c2NC2CCCCC2)cc1 (configuration not stated),?,0,0,0,11µM
O=C(O)c1cccc(-c2ccc(/C=N/Nc3ccc([N+](=O)[O-])cc3)o2)c1,?,0,0,0,22µM
CCCC1NC(C(=O)O)Cc2c1[nH]c1ccccc21 (configuration not stated),0,19µM,?,0,0
CC1CCc2c(sc3nnn(Cc4ccc(F)cc4)c(=O)c23)C1 (configuration not stated),0,-,0,-,0
CCOC(=O)c1sc(NC(=O)CSc2nccc(C)n2)c(C#N)c1C,0,0,0,0,0
CCOc1cc(/C=C2\CCC/C(=C\c3cc(Cl)c(O)c(OCC)c3)C2=O)cc(Cl)c1O,3.2µM,?,0,0,?
Cc1ccc(OCC(=O)Nc2sc3c(c2C(N)=O)CCCC3)c(C(C)(C)C)c1,-,-,0,-,-
O=C(Oc1ccc(Cl)c2cccnc12)c1ccco1,11µM,0,0,0,0
COc1ccc(-c2cn(-c3ccc(C)c(Cl)c3)c(=S)[nH]2)cc1OC,0,27µM,0,0,?
CC(=O)N1c2ccc(S(=O)(=O)NC(CC(=O)O)c3ccc(Br)cc3)cc2CC1C (configuration not stated),0,27µM,?,0,0
COc1ccc(NC(=O)c2sc3nc(C)c(C(=O)Nc4ccc(C)cc4C)c(-c4ccc(C)o4)c3c2N)cc1,0,-,0,-,?
CCCCCN1C2=NCCN2c2ccccc21,0,24µM,0,0,0
Cc1[nH]c2ccccc2c1[C@H]1[C@@H](CC#N)C1(C)C,0,29.9µM,0,0,0
Cc1ccccc1NC(=O)CN1C(=O)CSc2ccc(S(=O)(=O)N3CCCCC3)cc21,0,21µM,0,0,0
CC(=O)N1/C(=C/c2ccc(N(C)C)cc2)C(=O)c2ccccc21,?,0,32µM,0,?
O=C(N/C=C\c1ccccc1)NCc1ccc(Cl)cc1,0,0,0,0,0
C[N+]1(CC(=O)c2ccc(Cl)c(Cl)c2)CCOCC1,0,-,-,-,-
O=[N+]([O-])c1cc([N+](=O)[O-])c(Oc2cc(F)cc(F)c2)cc1NN1CCCCC1,0,27µM,0,0,0
CCOc1ccccc1NC(=O)CSc1ncc2c(n1)-c1ccccc1N(CC)S2(=O)=O,0,-,0,-,0
Cc1oc(-c2cccc(Cl)c2)nc1CN1CCC(C(=O)NC(C)c2ccccc2)CC1 (configuration not stated),0,-,0,-,0
SMILES,Vif-A3G inh,PLK1 PBD block,VDR inhibitor,TSHR antag,Vif-APOBEC3F blk
CC(NC(=O)COC(=O)c1ccco1)C12CC3CC(CC(C3)C1)C2 (configuration not stated),0,-,0,-,-
O=C(Nc1ccc(Cl)c(C(F)(F)F)c1)c1cc2nc(-c3ccc4c(c3)OCO4)cc(C(F)(F)F)n2n1,0,-,0,-,0
COc1cccc(CNC(=O)C(CC(C)C)NS(=O)(=O)c2ccc3c(c2)oc(=O)n3C)c1 (configuration not stated),0,-,0,-,0
Cc1ccc(-c2cc(C(=O)NN=C3CCCC3)c3ccccc3n2)cc1,0,0,?,0,0
S=C(c1cn(Cc2ccc(Br)cc2)c2ccccc12)N1CCOCC1,0,30µM,?,0,0
COc1ccccc1NCc1cccn1-c1nnc(N2CCOCC2)s1,0,-,0,-,0
Cc1sc2ncnc(N=Nc3c(O)[nH]c4ccccc34)c2c1C,0,0,0,0,22µM
OCCCn1c(C2CCCN2c2nc(-c3ccc(F)cc3)cs2)nc2cc(Cl)c(N3CCCCC3)cc21 (configuration not stated),0,0,0,-,25.1µM
O=C1C(Cl)=C(Nc2ccccc2O)C(=O)N1CCc1ccccc1,0,4.2µM,0,0,0
CC(C)[C@H](NC(=O)NCCC1=CCCCC1)C(=O)O,0,0,0,0,0
COc1ccc(-n2c(SCC(=O)N3CCc4ccccc43)nc3c([nH]c4ccccc43)c2=O)cc1,0,-,0,-,0
CCOC(=O)Cc1csc(NC(=O)c2cc(C)c(C)s2)n1,0,0,0,0,0
C=CCOC(=O)/C(=C\c1cccc2ccccc12)NC(=O)c1ccccc1,0,0,0,0,0
CNC(=O)CCn1nc(-c2ccc(C)cc2)c2ccccc2c1=O,0,0,0,0,0
CCC(C(=O)Nc1ccccc1Cl)n1nc(C)c2c(C)n(-c3ccccc3)nc2c1=O (configuration not stated),0,21.2µM,0,0,0
CC(C)Cc1ccc(C(C)/C=C2/CCC(CN3CCCCC3)C2=O)cc1 (configuration not stated),0,13.4µM,?,-,0
COc1ccc(C=CC(=O)c2ccc(OCc3ccccc3)c(OC)c2)cc1OC,0,0,-,-,0
O=C(CCS(=O)(=O)c1ccccc1)Nc1nc(-c2ccccn2)cs1,0,0,0,-,0
Fc1ccc(C(c2nnnn2C2CCCC2)N(Cc2ccco2)CC2CCCO2)cc1 (configuration not stated),0,0,0,0,0
COCCn1c(SCc2ccccc2F)nc2c([nH]c3ccccc32)c1=O,0,-,0,-,0
Cc1ccc(NC(=O)CC2SC(=O)N(c3ccccc3)C2=O)cc1 (configuration not stated),0,6.7µM,28µM,0,?
CC[C@H](C)[C@H](NC(=O)[C@H](CC(C)C)NC(=O)[C@@H](N)CO)C(=O)NCC(=O)N[C@@H](CCCCN)C(=O)N[C@H](C(=O)O)C(C)C,-,-,0,-,-
COc1ccc(C(C[N+](=O)[O-])c2c(C)cc3ccccn23)cc1 (configuration not stated),?,0,0,0,0
CC1(C)C[C@](C)(C(=O)c2ccccc2)C=C1c1ccccc1,-,-,0,-,-

# Source: PubChem (National Center for Advancing Translational Sciences (NCATS))
